Several values for one entry are separate records, joined by “and”; a condition that tells them apart may be missing. Equal entries are not always repeated. About 79,000 compounds went through this panel and 15% of them were active in at least one assay; those are over-represented in the sample as a whole. Activity calls are given as the source filed them. No stated cut-off is given here; in the data, active means growth inhibition above about 70%; inactive means the rest.

The assay can be described thus: NCI Yeast Anticancer Drug Screen. Data for the bub3 strain (AID 167). As to conditions: S. cerevisiae bub3 mutant strain, at 50.0 µM, active compounds read high. Here is the method: Growth inhibition of yeast strains with defined genetic alterations is measured as a screen for potential anti-cancer activity. Selected strains with alterations in DNA damage repair or cell cycle control were exposed to compounds and growth inhibition was measured relative to vehicle treated controls. The strain used in this assay is bub3
On to `CCOC(=O)CC(=O)c1ccccc1`, for which the growth inhibition is 13.8% (inactive) and -12.7% (inactive).
To `Cc1ccc2c(sc(-c3ccc4c(c3)sc(-c3ccc5c(c3)sc(-c3ccc(N(C)C)cc3)[n+]5C)[n+]4C)[n+]2C)c1S(=O)(=O)O` (tested in a mixture with another compound) belongs 35% (inactive); to `C=CCn1c2c(c3ccccc3c1=O)C(=O)c1ccccc1-2`, -8.5% (inactive).
With `CC1CC2(OC2C)C(=O)OC2CCN(C)C/C=C(/COC(=O)C1(C)O)C2=O` (stereo not given) the figure was -10.8% (inactive); with `C=CCNC1=C2C[C@@H](C)C[C@@H](OC)[C@@H](OC(=O)CCCN)[C@H](C)/C=C(\C)[C@@H](OC(N)=O)[C@H](OC)/C=C\C=C(/C)C(=O)NC(=CC1=O)C2=O`, 20.6% (inactive).
To `N=C1N=C(N)CS1` belongs 25.9% (inactive).
Regarding `CNC(=S)c1nnsc1N`, the growth inhibition was 6.3% (inactive).
To `NC1N=C(c2ccc(Cl)cc2)C2=C(N1)c1ccccc1CC2` (stereo not given) belongs 18.9% (inactive).
With `C=CC1=C(C)C2=NC1=CC1=NC(=C(CC)/C1=C\O)C=C1N=C3C(=C1C)C(=O)[C@H](C(=O)OC)C3=C1NC(=C2)[C@@H](C)[C@@H]1CCC(=O)O` the figure was -4.35% (inactive).
Consider `CCCCCCCCCCCCC/C=C/[C@H]1[C@@H](C(=O)OC)N1S(=O)c1ccc(C)cc1` (stereo not given in full), for which the growth inhibition was -10.5% (inactive).
With `CC(=O)C(C(C)=O)c1ccccc1` the figure was 4.05% (inactive); with `O=C(Cc1nc2ccc(C(=O)c3ccccc3)cc2[nH]c1=O)C(=O)Nc1ccccc1[N+](=O)[O-]`, 6.15% (inactive); with `CC12CCC(CC1)C(C)(C)O2`, -1.25% (inactive).
With `COc1ccc(/C=C2/NC(=S)N=C2Cl)cc1` the figure was 18.1% (inactive); with `CN(C)c1ccc(/C=N/n2c(-c3ccccc3)nc3ccccc3c2=O)cc1`, 50.8% (inactive); with `COC(=O)c1cc(C#N)[nH]c1-c1ccsc1`, -3.4% (inactive).
With `COc1ccc2c(=O)c(-c3cc4c(cc3OC)OCO4)coc2c1` the figure was -33.5% (inactive); with `COC(=O)/C=C\C(C#N)(C#N)N=Cc1ccsc1`, 74% (active).
With `CCOC(=O)COc1cc(-c2ccccc2)nc2cc(F)ccc12`, the growth inhibition was -4.1% (inactive).
With `Cc1ccc(NC2=N/C(=C/c3ccccc3)C(Cl)=N2)cc1` the figure was 14.3% (inactive); with `COC(=O)/C(=N\NC(=S)NN)C(C(=O)OC)C(=O)C(=O)Nc1cccc(C(F)(F)F)c1` (stereo not given), -9.25% (inactive).
With `C=CC(COC(=O)C(C)(C)OC(C)=O)c1ccc(OC(=O)C(C)C)c(OC)c1` (stereo not given), the growth inhibition was -9% (inactive).
Regarding `COC(=O)c1nc(Br)cnc1N`, the growth inhibition is 4% (inactive).
Take `CCC(c1ccc(N(C)C)cc1)C1NC(=S)NC1=O` (stereo not given): the growth inhibition is 11.8% (inactive).
With `O=C(O)c1n[nH]nc1Cl` the figure was -6.15% (inactive); with `Cc1cc(S(=O)(=O)O)c(NC(=O)c2oc3cc(O)ccc3c(=O)c2C)cc1Cl`, -8.35% (inactive).
`OCC(CO)(CO)COCC(CO)(CO)COCC(CO)(CO)CO`: the growth inhibition is -9.15% (inactive).
Regarding `Cc1ccc(F)cc1NC(=O)O/N=C(\Cl)C(C)C`, the growth inhibition is 4.85% (inactive).
For the compound `CCCCCCCCCC(=O)CC(=O)c1c(O)cc(O)cc1O`, the growth inhibition was 31.8% (inactive).
On to `N/N=C(\C(=O)Nc1ccc([N+](=O)[O-])cc1)C(C1=Nc2cc([N+](=O)[O-])ccc2NC1)[N+](=O)[O-]` (stereo not given), for which the growth inhibition is 5% (inactive).
To `CC(C)/C(Cl)=N/OC(=O)Nc1cccc(C(F)(F)F)c1` belongs 65.5% (inactive).
For the compound `CN1C2CCC1CC(OC(=O)C(O)c1ccccc1)C2` (stereo not given), the growth inhibition is -35.8% (inactive).
In the case of `CC(C)=CC(O)C/C(C)=C/CC/C(C)=C/CCC1(C)C(CCCO)/C(=C(/C)C=O)CCC1(C)O` (stereo not given), the growth inhibition is 4.6% (inactive).
With `COc1ccc(OC)c(N(CN2C(=O)CCC2C(=O)O)C(C)=O)c1` (stereo not given) the figure was -17.7% (inactive).
To `Cc1ccc(/C=C2/N=C(N/N=C\c3ccccc3)NC2=O)cc1` belongs -9.1% (inactive); to `COc1cc2c(cc1C1COc3cc4occc4cc3C1=O)OCO2` (stereo not given), -4.45% (inactive).
In the case of `COc1ccc2c(C)cc(N/N=C/c3ccc(C)s3)nc2c1`, the growth inhibition was -39.1% (inactive).
With `C=C(CCC(C(=O)O)C1CCC2(C)C3=C(CCC12C)C1(C)CCC(O)C(C)(C)C1CC3)C(C)C` (stereo not given) the figure was -23.6% (inactive).
As for `COc1ccc(C2c3cc4c(c(OC)c3CC3OCC(=O)C32)OCO4)cc1OC` (stereo not given), the growth inhibition is 1.45% (inactive).
`CCC(=O)C(CC)c1cccc(OC)c1` (stereo not given): the growth inhibition was 9.55% (inactive).

These data come from PubChem BioAssay (NCI).
